{
  "source": "PubChem BioAssay (NCATS)",
  "note": "Where “and” joins values, the source holds several entries; their conditions need not be identical. Equal entries are not always repeated. Records with an inconclusive call do not appear. Where a call stands in place of a potency, no number is given. Calls of active or inactive are those of the source. Calls come from the whole dose curve; as a rule, active = well fitted curve in the direction sought with a large enough effect; inconclusive = small, poorly fitted or top-dose-only effect, or another doubt; inactive = no such curve, though single readings can be large; an effect the other way counts as inactive or inconclusive.",
  "data": [
    {"biological_target": "Cytochrome P450 3A4 (Homo sapiens) (UniProt P08684)", "sequence (P08684 whole entry, looked up)": "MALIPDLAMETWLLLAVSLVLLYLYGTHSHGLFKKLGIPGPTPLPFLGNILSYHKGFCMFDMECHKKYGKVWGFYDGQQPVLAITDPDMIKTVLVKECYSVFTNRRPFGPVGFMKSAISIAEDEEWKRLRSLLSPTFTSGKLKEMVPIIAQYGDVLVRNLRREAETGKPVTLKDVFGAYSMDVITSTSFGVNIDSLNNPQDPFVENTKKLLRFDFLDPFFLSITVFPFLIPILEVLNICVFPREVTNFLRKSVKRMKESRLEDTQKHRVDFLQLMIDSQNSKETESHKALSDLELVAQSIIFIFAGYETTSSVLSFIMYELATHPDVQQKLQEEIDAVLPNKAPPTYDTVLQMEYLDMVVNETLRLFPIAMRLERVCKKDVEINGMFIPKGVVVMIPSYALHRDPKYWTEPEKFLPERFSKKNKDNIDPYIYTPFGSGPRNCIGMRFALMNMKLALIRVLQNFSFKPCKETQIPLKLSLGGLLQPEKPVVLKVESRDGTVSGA", "experiment": "qHTS Assay for Activators of Cytochrome P450 3A4 (AID 885); note: nearly all actives have a fitted effect of over 65% in size", "conditions": "recombinant CYP3A4, Luciferin-PPXE luminescence, 60 min; series mostly up to 57.1 µM", "method_in_brief": "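Human CYP3A4 dealkylates Luciferin-PPXE to luciferin, which luciferase detection converts to light. Substrate was at its KM (25uM), buffer 200mM KPO4, reaction 60 min at RT.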", "values": [
      {"smiles": "CCC[C@@H]1C[C@@]1(CCC)C(NC(=O)OCc1ccccc1)c1ccc(-c2ccccc2)cc1", "note": "(some centres not stated)", "Potency": "inactive"},
      {"smiles": "COC(=O)C(/C=C/C(C)Cc1cc(Br)cc(OCc2ccccc2)c1OC)OCc1ccccc1", "note": "(configuration not stated)", "activity change, positive = activation": "-50.4% [at 11.4 µM] (inactive)"},
      {"smiles": "CCc1cc2c(nc1CC)CCN(CC/C(C)=N/OC[C@@H](O)[C@@H]1O[C@@H]3OC(C)(C)O[C@@H]3[C@H]1O)C2", "activity change, positive = activation": "-30.5% [at 11.4 µM] (inactive)"},
      {"smiles": "C#CCCCCCCCCCCCC(O)CC(O)COC(C)=O", "note": "(configuration not stated)", "Potency": "inactive"},
      {"smiles": "COc1ccc(/C=C/N(CCc2ccc(OC)c(OC)c2)C(=O)C(F)(F)F)cc1", "activity change, positive = activation": "-97.3% [at 11.4 µM] (inactive)"},
      {"smiles": "CC1CCC2C(=O)N3C(CCC(C)[C@H]3c3cccc(N4CCCC4=O)c3)C(=O)N2C1c1cccc(N2CCCC2=O)c1", "note": "(some centres not stated)", "activity change, positive = activation": "-53.3% [at 11.4 µM] (inactive)"},
      {"smiles": "CCCCCC(=O)O[C@@]1(C(C)=O)CCC2C3CCC4=CC(=O)CC[C@@]4(C)C3CC[C@]21C", "note": "(some centres not stated)", "Potency": "inactive"},
      {"smiles": "C/C(CCN1CCc2nc(-c3ccccc3)c(-c3ccccc3)cc2C1)=N\\OC[C@@H](C)[C@H](OCc1ccccc1)C(C)C", "activity change, positive = activation": "-51.7% [at 11.4 µM] (inactive)"},
      {"smiles": "CC/C=C\\CC[C@H](OC(=O)c1ccc(Br)cc1)C1=CCCCC1=O", "activity change, positive = activation": "-40.7% [at 11.4 µM] (inactive)"},
      {"smiles": "CNC1CCC(c2ccc(Cl)c(Cl)c2)c2ccccc21", "note": "(configuration not stated)", "Potency": "inactive"},
      {"smiles": "COc1ccc(OC2C(O)COC2/C=C/c2ccccc2)cc1", "note": "(configuration not stated)", "activity change, positive = activation": "-47.5% [at 11.4 µM] (inactive) and -40.4% [at 11.4 µM] (inactive)"},
      {"smiles": "C/C=C/OC(=O)NC(c1ccccc1)[C@]1(C(C)=O)CCCC1=O", "note": "(some centres not stated)", "activity change, positive = activation": "-53.9% [at 11.4 µM] (inactive)"},
      {"smiles": "COc1cccc([C@@H]2Oc3ccc(OC)cc3/C(=N/OC[C@@H](O)COCc3ccco3)[C@@H]2O)c1", "activity change, positive = activation": "-84.1% [at 11.4 µM] (inactive)"},
      {"smiles": "C[C@@H]1O[C@H]2C3=C(C(=O)[C@H]4O[C@@H]4[C@H]3O)[C@@H]1[C@@H]1[C@@H](C)OC=C3[C@H](O)[C@H]4O[C@@H]4/C(=N\\OCc4ccccc4)[C@]312", "activity change, positive = activation": "-31.8% [at 11.4 µM] (inactive)"}
    ]},
    {"biological_target": "Cytochrome P450 2D6 (Homo sapiens) (UniProt P10635)", "sequence (P10635 whole entry, looked up)": "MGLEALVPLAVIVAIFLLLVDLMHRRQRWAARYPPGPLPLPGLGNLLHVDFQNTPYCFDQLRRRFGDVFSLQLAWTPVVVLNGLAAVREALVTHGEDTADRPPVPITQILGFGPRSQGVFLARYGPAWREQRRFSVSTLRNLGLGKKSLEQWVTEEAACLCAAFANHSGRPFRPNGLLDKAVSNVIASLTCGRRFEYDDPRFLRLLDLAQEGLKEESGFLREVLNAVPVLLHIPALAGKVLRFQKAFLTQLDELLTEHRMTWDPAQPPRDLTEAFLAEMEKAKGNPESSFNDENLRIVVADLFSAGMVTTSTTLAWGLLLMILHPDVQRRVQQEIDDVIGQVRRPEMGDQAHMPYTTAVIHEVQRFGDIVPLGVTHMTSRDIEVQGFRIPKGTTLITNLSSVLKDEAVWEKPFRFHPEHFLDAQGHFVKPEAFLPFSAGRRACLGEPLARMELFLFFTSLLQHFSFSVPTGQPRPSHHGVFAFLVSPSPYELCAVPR", "experiment": "qHTS Assay for Inhibitors and Substrates of Cytochrome P450 2D6 (AID 891); note: nearly all actives have a fitted effect of over 60% in size; note: potency is the fitted concentration of half-maximal effect", "conditions": "recombinant CYP2D6, luciferin-ME EGE luminescence; series mostly up to 11.4 µM", "method_in_brief": "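Luminescent read-out of luciferin formed by 5 nM human CYP2D6 demethylating 30 uM Luciferin-ME EGE (Km level) over 60 min at room temperature after NADPH regeneration addition. Data normalized to full inhibition by 1.43 uM quinidine.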", "values": [
      {"smiles": "CCCCCCCC#Cc1ccccc1C(NC(=O)OC)C(C(=O)OC)C(=O)OC", "note": "(configuration not stated)", "Potency": "inactive"},
      {"smiles": "CC(=O)OC[C@@H]1O[C@H](C/C=N\\O[C@@H](C)CN2CCCCc3nc(C)c(C)cc32)C=C[C@@H]1OC(C)=O", "Potency": "3160 nM (active)"},
      {"smiles": "CC1CCC2C(=O)N3C(CCC(C)C3c3ccccc3Br)C(=O)N2C1c1ccc(C#CCN(C)C)cc1", "note": "(configuration not stated)", "Potency": "inactive"},
      {"smiles": "CCN1C(=O)[C@H]2[C@H]3[C@H](O)[C@H](O)C/C(=N/OC[C@@H](C)[C@H](OCc4ccccc4)C(C)C)[C@@H]3CC[C@@H]2C1=O", "Potency": "inactive"},
      {"smiles": "CC(C)=NO[C@@H](C)CN1CCCCc2nc(C)c(C)cc21", "Potency": "2510 nM (active)"},
      {"smiles": "COC(=O)C/C=C\\[C@@H](C)[C@@H](/C=N\\OC[C@@H](O)[C@H]1O[C@H]2OC(C)(C)O[C@H]2[C@@H]1O)OC", "Potency": "inactive"},
      {"smiles": "C[C@@H]1/C=C\\CC(=O)OC[C@H](C)C(=O)N[C@@H](Cc2ccccc2)C(=O)OC1", "Potency": "inactive"},
      {"smiles": "CO[C@@H]1COC(=O)[C@@H](C)NC(=O)C/C=C\\[C@@H](C)[C@H](NS(=O)(=O)c2ccc(C)cc2)COC(=O)[C@H](C)NC(=O)C/C=C\\[C@H]1C", "Potency": "inactive"},
      {"smiles": "CCOC(=O)OCC1OC(C#Cc2ccc(Br)cc2)C=CC1OC(=O)OCC", "note": "(configuration not stated)", "Potency": "inactive"},
      {"smiles": "COc1ccc(OC)c(-c2ccccc2/C=N/NS(=O)(=O)c2ccc(C)cc2)c1", "Potency": "inactive"},
      {"smiles": "CCC[C@@H]1C[C@@]1(CCC)C(NC(=O)OCc1ccccc1)c1ccc(-c2ccccc2)cc1", "note": "(some centres not stated)", "Potency": "7940 nM (active)"},
      {"smiles": "COC(=O)C(/C=C/C(C)Cc1cc(Br)cc(OCc2ccccc2)c1OC)OCc1ccccc1", "note": "(configuration not stated)", "Potency": "inactive"},
      {"smiles": "CC1CCC2C(=O)N3C(CCC(C)[C@H]3c3cccc(N4CCCC4=O)c3)C(=O)N2C1c1cccc(N2CCCC2=O)c1", "note": "(some centres not stated)", "Potency": "inactive"},
      {"smiles": "COc1ccc(OC2C(O)COC2/C=C/c2ccccc2)cc1", "note": "(configuration not stated)", "Potency": "inactive"},
      {"smiles": "C/C=C/OC(=O)NC(c1ccccc1)[C@]1(C(C)=O)CCCC1=O", "note": "(some centres not stated)", "Potency": "inactive"}
    ]},
    {"biological_target": "Cytochrome P450 2C19 (Homo sapiens) (UniProt P33261)", "sequence (P33261 whole entry, looked up)": "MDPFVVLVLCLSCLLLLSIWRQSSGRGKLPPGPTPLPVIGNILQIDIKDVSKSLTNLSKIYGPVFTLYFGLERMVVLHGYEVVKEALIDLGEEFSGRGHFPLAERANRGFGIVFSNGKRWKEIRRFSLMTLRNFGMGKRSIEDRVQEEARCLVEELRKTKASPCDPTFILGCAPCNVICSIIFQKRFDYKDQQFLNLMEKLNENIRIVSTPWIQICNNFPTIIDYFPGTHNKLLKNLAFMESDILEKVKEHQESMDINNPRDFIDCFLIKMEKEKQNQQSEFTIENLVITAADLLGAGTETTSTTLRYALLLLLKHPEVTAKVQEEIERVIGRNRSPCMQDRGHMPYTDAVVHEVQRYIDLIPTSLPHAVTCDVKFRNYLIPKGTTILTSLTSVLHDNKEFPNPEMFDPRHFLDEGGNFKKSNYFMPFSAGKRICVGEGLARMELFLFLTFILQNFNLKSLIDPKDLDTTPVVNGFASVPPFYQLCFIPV", "experiment": "qHTS Assay for Inhibitors and Substrates of Cytochrome P450 2C19 (AID 899); note: nearly all actives have a fitted effect of over 60% in size; note: potency is the fitted concentration of half-maximal effect", "conditions": "recombinant CYP2C19, luciferin-H EGE luminescence; series mostly up to 11.4 µM", "method_in_brief": "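Reactions contain 5nM enzyme, 10uM Luciferin-H EGE (KM) and 50mM KPO4; compound preincubates 10 min at 37C, NADPH regeneration starts turnover for 60 min. Luminescence after detection reagent gives activity.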", "values": [
      {"smiles": "CCCCCCCC#Cc1ccccc1C(NC(=O)OC)C(C(=O)OC)C(=O)OC", "note": "(configuration not stated)", "Potency": "2510 nM (active)"},
      {"smiles": "C=CC[C@@H]1C=C[C@H](Oc2ccc(C)cc2)[C@H](COC(=O)NCc2cccc3ccccc23)O1", "Potency": "1260 nM (active)"},
      {"smiles": "CC1CCC2C(=O)N3C(CCC(C)C3c3ccccc3Br)C(=O)N2C1c1ccc(C#CCN(C)C)cc1", "note": "(configuration not stated)", "Potency": "inactive"},
      {"smiles": "CC1CCC2C(=O)OC(CN3C(=O)c4ccccc4C3=O)CN2C1c1ccc(Br)cc1", "note": "(configuration not stated)", "Potency": "inactive"},
      {"smiles": "C[C@@H]1OC2C3=C(C(=O)[C@H]4O[C@@H]4[C@H]3O)[C@@H]1[C@H]1[C@H](C)OC=C3[C@H](O)[C@H]4O[C@H]4/C(=N\\OCc4ccccc4)[C@@]321", "Potency": "inactive"},
      {"smiles": "O=C1[C@@H]2[C@H]3[C@H](O)[C@H](O)C/C(=N/OC[C@@H](O)COCc4ccco4)[C@@H]3CC[C@H]2C(=O)N1c1ccc(F)cc1F", "Potency": "inactive"},
      {"smiles": "C=CCc1cccc(C2C(C)CCC3C(=O)N4C(CCC(C)C4c4cccc(CC=C)c4)C(=O)N32)c1", "note": "(configuration not stated)", "Potency": "inactive"},
      {"smiles": "C[C@@H]1/C=C\\CC(=O)OC[C@H](C)C(=O)N[C@@H](Cc2ccccc2)C(=O)OC1", "Potency": "inactive"},
      {"smiles": "CC(=O)OC[C@@H]1O[C@@H](O/N=C2/C[C@@H](O)[C@@H](O)[C@@H]3[C@@H]4C(=O)N(c5cccc(Oc6ccccc6)c5)C(=O)[C@H]4CC[C@H]23)[C@H](OC(C)=O)[C@H](OC(C)=O)[C@@H]1OC(C)=O", "Potency": "inactive"},
      {"smiles": "CCOC(=O)OCC1OC(C#Cc2ccc(Br)cc2)C=CC1OC(=O)OCC", "note": "(configuration not stated)", "Potency": "inactive"},
      {"smiles": "O=C1[C@@H]2[C@H]3[C@H](O)[C@H](O)C/C(=N/OC[C@@H](O)COCc4ccco4)[C@H]3CC[C@H]2C(=O)N1c1ccc(F)cc1F", "Potency": "inactive"},
      {"smiles": "CC(C)CO/N=C1/C[C@@H](O)[C@@H](O)[C@@H]2[C@@H]3C(=O)N(Cc4ccc5c(c4)OCO5)C(=O)[C@H]3CC[C@H]12", "Potency": "3980 nM (active)"},
      {"smiles": "COc1ccc(OC)c(-c2ccccc2/C=N/NS(=O)(=O)c2ccc(C)cc2)c1", "Potency": "100 nM (active)"},
      {"smiles": "CCC[C@@H]1C[C@@]1(CCC)C(NC(=O)OCc1ccccc1)c1ccc(-c2ccccc2)cc1", "note": "(some centres not stated)", "Potency": "1260 nM (active)"},
      {"smiles": "COC(=O)C(/C=C/C(C)Cc1cc(Br)cc(OCc2ccccc2)c1OC)OCc1ccccc1", "note": "(configuration not stated)", "Potency": "inactive"},
      {"smiles": "COc1ccc(/C=C/N(CCc2ccc(OC)c(OC)c2)C(=O)C(F)(F)F)cc1", "Potency": "79.4 nM (active)"},
      {"smiles": "CC1CCC2C(=O)N3C(CCC(C)[C@H]3c3cccc(N4CCCC4=O)c3)C(=O)N2C1c1cccc(N2CCCC2=O)c1", "note": "(some centres not stated)", "Potency": "inactive"},
      {"smiles": "C/C(CCN1CCc2nc(-c3ccccc3)c(-c3ccccc3)cc2C1)=N\\OC[C@@H](C)[C@H](OCc1ccccc1)C(C)C", "Potency": "1580 nM (active)"},
      {"smiles": "CC/C=C\\CC[C@H](OC(=O)c1ccc(Br)cc1)C1=CCCCC1=O", "Potency": "2000 nM (active)"},
      {"smiles": "COc1ccc(OC2C(O)COC2/C=C/c2ccccc2)cc1", "note": "(configuration not stated)", "Potency": "2000 nM (active)"},
      {"smiles": "C/C=C/OC(=O)NC(c1ccccc1)[C@]1(C(C)=O)CCCC1=O", "note": "(some centres not stated)", "Potency": "199 nM (active)"},
      {"smiles": "COc1cccc([C@@H]2Oc3ccc(OC)cc3/C(=N/OC[C@@H](O)COCc3ccco3)[C@@H]2O)c1", "Potency": "1580 nM (active)"},
      {"smiles": "C[C@@H]1O[C@H]2C3=C(C(=O)[C@H]4O[C@@H]4[C@H]3O)[C@@H]1[C@@H]1[C@@H](C)OC=C3[C@H](O)[C@H]4O[C@@H]4/C(=N\\OCc4ccccc4)[C@]312", "Potency": "631 nM (active)"}
    ]}
  ]
}
